Most compounds without a hit are left out; they make up all but 10% or so of the library.
KB-V1 MDR tox – KB-V1 MDR subline cytotoxicity. KB-V1 MDR cells viability, CellTiter-Glo, 72 h. Potency, µM (series often up to 46.1 µM), hits mostly cytotoxic. 400,000 compounds, 3.4% hits; note: % is set by controls: 0 for no effect and ±100 for the full control effect; nearly all actives have a fitted effect of over 60% in size
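KB-V1, DMEM (no phenol red) + 10% FBS; cpd pin-transferred, titration series; 72 h, 37 degrees C; CellTiter-Glo, luminescence. Data normalized, curve-fit.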
KB-3-1 tox – kills parental KB-3-1 adenocarcinoma cells; KB-3-1 viability, CellTiter-Glo ATP luminescence, 72 h; AID 1347075; Potency, µM (titrated, usually from 46.1 µM), actives largely listed as cytotoxic; 400,000 compounds, 1.4% hits; note: % is set by controls: 0 for no effect and ±100 for the full control effect; nearly all actives have a fitted effect of over 60% in size
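Parental KB-3-1 adenocarcinoma cells in phenol-red-free DMEM with 10% FBS were pin-treated with compounds at several concentrations, incubated 72 h at 37 °C, and viability read by CellTiter-Glo luminescence; concentration-effect curves were fitted after normalization.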
Gal4-VP16 FLuc – inhibits Gal4-VP16 luciferase reporter, ROR gamma counter-screen; 310,000 compounds, 3.5% hits; Potency, µM (top dose mostly 53.6 µM), for the others: at the highest dose activity, negative = inhibition, actives largely listed as inhibitors; Drosophila S2 Gal4-VP16 UAS-luciferase, luminescence, 20 h; AID 2546;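 note: Gal4-VP16 expression switched on by copper sulfate through the metallothionein promoter; % is set by controls: 0 for no effect and ±100 for the full control effect; nearly all actives have a fitted effect of over 50% in size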
SW480 rerep – induces DNA re-replication in SW480 colon adenocarcinoma cells | SW480 DNA re-replication, Hoechst DNA content imaging, 48 h | Potency, µM (top dose mostly 46.1 µM), without a hit: at the highest dose re-replication activation, actives largely listed as activators | 340,000 compounds, 1.8% hits | AID 624297; note: % of control where 0% means no effect; nearly all actives have a fitted effect of over 55% in size
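Hoechst fluorescence of nuclei (405 nm excitation, 500-530 nm emission) measured by plate-scanning imager after 48 hr compound exposure at 37 C; re-replication scored as increased number of nuclei with elevated intensity.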
RORg inh – inhibitors of mouse ROR gamma transcriptional activity | P51450 | 310,000 compounds, 5.4% hits | Potency, µM (doses to about 53.6 µM), for inactives: at the highest dose activity change, negative = inhibition, usual class: inhibitors | Drosophila S2 Gal4-RORgamma UAS-luciferase reporter, 20 h; note: % is set by controls: 0 for no effect and ±100 for the full control effect; nearly all actives have a fitted effect of over 60% in size
Target sequence (P51450 whole entry, looked up, the tested form may be a part): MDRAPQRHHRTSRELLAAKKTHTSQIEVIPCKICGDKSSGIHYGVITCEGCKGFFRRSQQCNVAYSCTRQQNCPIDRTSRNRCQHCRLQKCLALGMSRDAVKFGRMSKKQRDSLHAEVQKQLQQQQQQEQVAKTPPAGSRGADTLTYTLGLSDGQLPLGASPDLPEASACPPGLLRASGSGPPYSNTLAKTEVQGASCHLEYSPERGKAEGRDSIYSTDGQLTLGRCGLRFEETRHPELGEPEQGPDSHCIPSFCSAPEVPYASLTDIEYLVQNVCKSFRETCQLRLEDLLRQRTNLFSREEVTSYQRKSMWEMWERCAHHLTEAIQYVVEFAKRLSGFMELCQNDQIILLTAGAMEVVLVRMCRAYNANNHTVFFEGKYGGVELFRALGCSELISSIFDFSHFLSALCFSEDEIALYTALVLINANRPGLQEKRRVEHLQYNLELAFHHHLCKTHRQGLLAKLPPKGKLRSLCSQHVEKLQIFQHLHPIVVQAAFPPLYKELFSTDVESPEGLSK
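Luciferase reporter read in Schneider cells carrying Gal4-RORγ (mouse) and UAS-Photinus luciferase; cells given compound 1 h before 700 uM copper sulfate induction, then incubated 20 h at ambient temperature.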
MCF10A rereplic – inducers of DNA re-replication in MCF 10A breast cells; MCF 10A DNA re-replication, Hoechst nuclear intensity, 48 h; Potency, µM (highest dose often 46.1 µM), inactives show top-dose activity, positive = re-replication, most hits filed as activators; 350,000 compounds, 2.9% hits; note: % of control where 0% means no effect; nearly all actives have a fitted effect of over 50% in size
* = called active by the depositor; [ ] = dose if it differs, or a comment. Calls come from the whole dose curve; as a rule, active = well fitted curve in the direction sought with a large enough effect; inconclusive = small, poorly fitted or top-dose-only effect, or another doubt; inactive = no such curve, though single readings can be large; an effect the other way counts as inactive or inconclusive. Potency is the fitted concentration of half-maximal effect.

Cc1cccc(C(=O)Nc2cccc(OCc3cc(=O)n4c(C)csc4n3)c2)c1 was read as KB-V1 MDR tox inactive and KB-3-1 tox inactive.
For CCCCCCCCCC1NC(C(=O)O)Cc2c1[nH]c1ccccc21 (centres undefined) the results were KB-V1 MDR tox inactive and KB-3-1 tox inactive.
`Cc1ccccc1-c1ccc2ncnc(-n3ccnc3)c2c1` gave Gal4-VP16 FLuc 13µM* and RORg inh 11µM*.
`Cc1cc(/C=N/Nc2nc(N)ncc2[N+](=O)[O-])c(C)n1-c1cccc(C(F)(F)F)c1` gave Gal4-VP16 FLuc inconclusive and RORg inh 6.3µM*.
CCC(C)NC(=S)Nc1ccc2nc(N3CCN(CC)CC3)cc(C)c2c1 (centres undefined) was read as KB-V1 MDR tox inactive, KB-3-1 tox inconclusive, Gal4-VP16 FLuc 18%, SW480 rerep inconclusive, RORg inh inconclusive and MCF10A rereplic inconclusive.
CC[C@@H]1OC(=O)[C@H](C)[C@H](O[C@@H]2C[C@](C)(OC)[C@H](O)[C@H](C)O2)[C@H](C)[C@H](O[C@@H]2O[C@@H](C)C[C@@H](N(C)C)[C@@H]2O)[C@](C)(O)C[C@H](C)C(=O)[C@H](C)[C@H](O)[C@]1(C)O was read as Gal4-VP16 FLuc -5%[17 µM] and RORg inh 4%[16.9 µM].
`Fc1ccc(-c2cn3ccccc3n2)cc1` gave KB-V1 MDR tox inactive, KB-3-1 tox inconclusive, Gal4-VP16 FLuc inconclusive, SW480 rerep 3%, RORg inh inconclusive and MCF10A rereplic 2%.
C[C@@H]1C2CC(C/C2=N\NC(=O)c2ccncc2)C1(C)C (some centres undefined) was read as KB-V1 MDR tox inactive, KB-3-1 tox inactive, Gal4-VP16 FLuc 13µM*, SW480 rerep 2%, RORg inh 7.9µM* and MCF10A rereplic -1%.
For Cc1cc(OCC(=O)Nc2c(C(=O)c3ccccc3)oc3ccccc23)cc(C)c1Cl the results were KB-V1 MDR tox inconclusive and KB-3-1 tox inactive.
For O=C(N/N=C/c1ccco1)c1cccc(N2CCCC2=O)c1 the results were KB-V1 MDR tox inactive, KB-3-1 tox inconclusive, Gal4-VP16 FLuc 1%, SW480 rerep 0%, RORg inh inconclusive and MCF10A rereplic 1%.
`COc1ccc(Oc2ccc(C(F)(F)F)cc2NC(=O)c2ccc(F)cc2)cc1` gave KB-V1 MDR tox inactive, KB-3-1 tox inactive, Gal4-VP16 FLuc 3%, SW480 rerep 1%, RORg inh 0% and MCF10A rereplic -2%.
CCOc1ccc(NC(=S)N(CCCN2CCOCC2)Cc2cn(C)c3ccccc23)cc1 was read as KB-V1 MDR tox inactive, KB-3-1 tox inconclusive, Gal4-VP16 FLuc inconclusive, SW480 rerep inconclusive, RORg inh 13µM* and MCF10A rereplic inconclusive.
Screening O=C(Cn1nnc(-c2ccccc2NC(=O)c2ccccc2)n1)Nc1ccc2c(c1)OCCO2 returned KB-V1 MDR tox inactive, KB-3-1 tox inconclusive, Gal4-VP16 FLuc -25%, SW480 rerep 0%, RORg inh -19% and MCF10A rereplic inconclusive.
For Cn1cnnc1SC1c2cccc3cccc(c23)C1NS(=O)(=O)c1ccc(Cl)cc1 (centres undefined) the results were KB-V1 MDR tox 12µM*, KB-3-1 tox inactive, Gal4-VP16 FLuc -4%, SW480 rerep 3%, RORg inh 18% and MCF10A rereplic -6%.
CC(C)C(=O)N1CCN(c2ccc(NC(=O)c3ccc4c(c3)OCCO4)cc2Cl)CC1 was read as KB-V1 MDR tox 2.9µM*, KB-3-1 tox inconclusive, Gal4-VP16 FLuc 1%, SW480 rerep 6%, RORg inh 32% and MCF10A rereplic 18µM*.
For O=C(Nc1ccccn1)c1ccc(Cl)s1 the results were KB-V1 MDR tox inactive, KB-3-1 tox inactive, Gal4-VP16 FLuc -3%, SW480 rerep -4%, RORg inh -8% and MCF10A rereplic -1%.
